# Data from PubChem BioAssay (NCATS).
# Inconclusive results are not listed. Values without a mark were called inactive. The source made the active and inactive calls. Calls come from the whole dose curve; as a rule, active = well fitted cell-killing curve with a large enough effect; inconclusive = small, poorly fitted or top-dose-only effect, or effect the other way; inactive = no such curve, though single readings can be large or run the other way.
# Legend:
# [1] = Quantitative High-Throughput drug screen in 47 multiple myeloma cell lines against the NCATS MIPE library collection: L363_DSMZ cell viability assay (AID 1918984); settings: L363 myeloma viability, CellTiter-Glo ATP luminescence, 48 h; viability (% of control): at 45.8 µM (top of the series); note: nearly all actives have a fitted effect of over 40% in size
# How it was run: (§1)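 Readout: median RLU from CellTiter-Glo after 5 min at room temperature. Preceding step was 48 h drug treatment of 500 cells/well at 37 °C, 5% CO2, with DMSO-only and media-only control wells.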
# [2] = Quantitative High-Throughput drug screen in 47 multiple myeloma cell lines against the NCATS MIPE library collection: KMS34_JCRB cell viability assay (AID 1918985); note: nearly all actives have a fitted effect of over 40% in size
# How it was run: as §1
# [3] = Quantitative High-Throughput drug screen in 47 multiple myeloma cell lines against the NCATS MIPE library collection: OCIMY7_PLB cell viability assay (AID 1918987); settings: OCI-MY7 myeloma viability, CellTiter-Glo ATP, 48 h; viability (% of DMSO): at 45.8 µM (top of the series); note: nearly all actives have a fitted effect of over 65% in size
# How it was run: as §1
# [4] = Quantitative High-Throughput drug screen in 47 multiple myeloma cell lines against the NCATS MIPE library collection: OCIMY5_PLB cell viability assay (AID 1918988); note: nearly all actives have a fitted effect of over 65% in size
# How it was run: as §1
# [5] = Quantitative High-Throughput drug screen in 47 multiple myeloma cell lines against the NCATS MIPE library collection: OPM1_PLB cell viability assay (AID 1918989); note: nearly all actives have a fitted effect of over 40% in size
# How it was run: as §1
# [6] = Quantitative High-Throughput drug screen in 47 multiple myeloma cell lines against the NCATS MIPE library collection: U266_ATCC cell viability assay (AID 1919864); note: nearly all actives have a fitted effect of over 35% in size
# How it was run: as §1
# [7] = Quantitative High-Throughput drug screen in 47 multiple myeloma cell lines against the NCATS MIPE library collection: XG6_PLB cell viability assay (AID 1919865); note: nearly all actives have a fitted effect of over 40% in size
# How it was run: as §1
# [8] = Quantitative High-Throughput drug screen in 47 multiple myeloma cell lines against the NCATS MIPE library collection: XG1_PLB cell viability assay (AID 1919866); note: nearly all actives have a fitted effect of over 35% in size
# How it was run: as §1
# [9] = Quantitative High-Throughput drug screen in 47 multiple myeloma cell lines against the NCATS MIPE library collection: VP6_DJ cell viability assay (AID 1919867); note: nearly all actives have a fitted effect of over 40% in size
# How it was run: as §1
# [10] = Quantitative High-Throughput drug screen in 47 multiple myeloma cell lines against the NCATS MIPE library collection: PE2_PLB cell viability assay (AID 1919869); note: nearly all actives have a fitted effect of over 35% in size
# How it was run: as §1
# [11] = Quantitative High-Throughput drug screen in 47 multiple myeloma cell lines against the NCATS MIPE library collection: PCM6_Riken cell viability assay (AID 1919870); note: nearly all actives have a fitted effect of over 30% in size
# How it was run: as §1
# [12] = Quantitative High-Throughput drug screen in 47 multiple myeloma cell lines against the NCATS MIPE library collection: RPMI8226_ATCC cell viability assay (AID 1919871); note: nearly all actives have a fitted effect of over 30% in size
# How it was run: as §1
# [13] = Quantitative High-Throughput drug screen in 47 multiple myeloma cell lines against the NCATS MIPE library collection: OPM2_DSMZ cell viability assay (AID 1919872); note: nearly all actives have a fitted effect of over 30% in size
# How it was run: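 Myeloma cells (500 per well) were exposed to MIPE 4.0 compounds by pin transfer and incubated 48 hours at 37C, 5% CO2. Viability was read as ATP by CellTiter-Glo luminescence, normalised to DMSO (100%) and media-only (0%) wells.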
# [14] = Quantitative High-Throughput drug screen in 47 multiple myeloma cell lines against the NCATS MIPE library collection: KMS11_JCRBsus cell viability assay (AID 1919873); note: nearly all actives have a fitted effect of over 50% in size
# How it was run: as §1
# [15] = Quantitative High-Throughput drug screen in 47 multiple myeloma cell lines against the NCATS MIPE library collection: KMS28BM_JCRB cell viability assay (AID 1919874); note: nearly all actives have a fitted effect of over 35% in size
# How it was run: as §1
# [16] = Quantitative High-Throughput drug screen in 47 multiple myeloma cell lines against the NCATS MIPE library collection: UTMC2_PLB cell viability assay (AID 1919868); settings: CellTiter-Glo ATP luminescence, 48 h; viability (% of DMSO control): at 45.8 µM (top of the series); note: nearly all actives have a fitted effect of over 55% in size
# How it was run: as §1
# [17] = Quantitative High-Throughput drug screen in 47 multiple myeloma cell lines against the NCATS MIPE library collection: SKMM1_PLB cell viability assay (AID 1919863); settings: SKMM1 myeloma viability, CellTiter-Glo ATP, 48 h; viability: hits give low values; note: nearly all actives have a fitted effect of over 35% in size
# How it was run: as §1
# Potency is the fitted concentration of half-maximal effect.
SMILES,Potency [1],Potency [2],Potency [3],Potency [4],Potency [5],Potency [6],Potency [7],Potency [8],Potency [9],Potency [10],Potency [11],Potency [12],Potency [13],Potency [14],Potency [15],Potency [16],Potency [17],viability [17] [%]
CCc1cc(-c2n[nH]c(C)c2-c2ccc3c(c2)OCCO3)c(O)cc1O,0.148 µM (active),3.32 µM (active),1.66 µM (active),3.72 µM (active),6.62 µM (active),7.43 µM (active),9.35 µM (active),4.18 µM (active),4.18 µM (active),8.33 µM (active),8.33 µM (active),6.62 µM (active),7.43 µM (active),1.87 µM (active),11.8 µM (active),,,
O=C(c1ccc(C=Cc2n[nH]c3ccccc23)cc1)N1CCNCC1,3.72 µM (active),10.5 µM (active),0.662 µM (active),14.8 µM (active),2.64 µM (active),18.7 µM (active),14.8 µM (active),0.833 µM (active),3.72 µM (active),5.9 µM (active),,,10.5 µM (active),1.05 µM (active),,0.332 µM (active),,
C=CCc1cccc(C=NNC(=O)CN2CCN(Cc3ccccc3)CC2)c1O,6.62 µM (active),4.69 µM (active),14.8 µM (active),7.43 µM (active),20.9 µM (active),8.33 µM (active),9.35 µM (active),10.5 µM (active),,20.9 µM (active),26.4 µM (active),,16.6 µM (active),8.33 µM (active),,20.9 µM (active),,
CCC(=O)N1CCN(c2ccc(-n3c(=O)ccc4cnc5ccc(-c6cnc7ccccc7c6)cc5c43)cc2C(F)(F)F)CC1,inactive,0.0059 µM (active),16.6 µM (active),,0.0132 µM (active),0.0418 µM (active),,,,0.0093 µM (active),,,0.0264 µM (active),,,0.0469 µM (active),0.0148 µM (active),
COc1ccc(-c2cc(=O)c3c(O)cc(O[C@@H]4O[C@H](CO[C@@H]5O[C@@H](C)[C@H](O)[C@@H](O)[C@@H]5O)[C@@H](O)[C@H](O)[C@@H]4O)cc3o2)cc1O,inactive,inactive,10.5 µM (active),18.7 µM (active),,18.7 µM (active),9.35 µM (active),8.33 µM (active),,23.5 µM (active),11.8 µM (active),inactive,inactive,inactive,inactive,,,120
CC(NCCc1ccc(O)cc1)C(O)c1ccc(O)cc1 (centres undefined),inactive,inactive,,0.132 µM (active),inactive,inactive,inactive,inactive,,inactive,inactive,inactive,inactive,inactive,,,,131
O=C(NC[C@H](O)CO)c1ccncc1Nc1ccc(I)cc1F,13.2 µM (active),1.18 µM (active),0.209 µM (active),,18.7 µM (active),20.9 µM (active),7.43 µM (active),14.8 µM (active),,5.26 µM (active),16.6 µM (active),,,2.64 µM (active),,,8.33 µM (active),
COC1CCC(C(=O)c2ccc3nc4c(cc3c2)CCCO4)CC1 (centres undefined),23.5 µM (active),29.6 µM (active),,26.4 µM (active),,18.7 µM (active),16.6 µM (active),14.8 µM (active),,18.7 µM (active),16.6 µM (active),20.9 µM (active),23.5 µM (active),20.9 µM (active),,,26.4 µM (active),
O=C(O)c1nc(=O)[nH]c(=O)[nH]1,inactive,inactive,inactive,,,inactive,,,,,inactive,10.2 µM (active),inactive,,,,,
N#CC(=C1Nc2ccccc2S1)c1ccnc(OCc2ccc(CN3CCOCC3)cc2)n1,0.0372 µM (active),18.7 µM (active),,8.33 µM (active),,5.26 µM (active),1.18 µM (active),1.18 µM (active),,5.26 µM (active),,20.9 µM (active),,1.05 µM (active),,,,
OC[C@H]1O[C@@H](O[C@H]2[C@@H](O)[C@@](O)(CO)O[C@@H]2CO)[C@H](O)[C@@H](O)[C@@H]1O,inactive,inactive,inactive,inactive,inactive,inactive,inactive,3.72 µM (active),,,,inactive,inactive,inactive,,inactive,,96.6
CCOC(=O)c1c(CSc2ccccc2)n(C)c2cc(Br)c(O)c(CN(C)C)c12,20.9 µM (active),11.8 µM (active),,16.6 µM (active),,,14.8 µM (active),,,,16.6 µM (active),11.8 µM (active),,18.7 µM (active),14.8 µM (active),,6.62 µM (active),
CCN(CC)CCCCNc1nc2cc(Cl)c(Cl)cc2nc1-c1ccc(-c2cccs2)s1,5.9 µM (active),16.6 µM (active),,7.43 µM (active),5.9 µM (active),23.5 µM (active),8.33 µM (active),8.33 µM (active),8.33 µM (active),9.35 µM (active),8.33 µM (active),,10.5 µM (active),8.33 µM (active),,9.35 µM (active),16.6 µM (active),
CCCCCOC(=O)Nc1nc(=O)n([C@@H]2O[C@H](C)[C@@H](O)C2O)cc1F (some centres undefined),inactive,inactive,inactive,,inactive,inactive,3.32 µM (active),18.7 µM (active),2.64 µM (active),inactive,inactive,inactive,inactive,,,inactive,,
CN1C(=O)C(Cc2c[nH]c3ccccc23)NC1=S (centres undefined),inactive,inactive,,,inactive,5.9 µM (active),inactive,inactive,7.43 µM (active),inactive,3.72 µM (active),,,,inactive,2.96 µM (active),0.418 µM (active),
CC(C)Oc1cc(Nc2nc(N[C@@H](C)c3ccc(F)cn3)ncc2Cl)[nH]n1,23.5 µM (active),,4.18 µM (active),26.4 µM (active),3.72 µM (active),,7.43 µM (active),14.8 µM (active),7.43 µM (active),6.62 µM (active),7.43 µM (active),inactive,16.6 µM (active),,,8.33 µM (active),,
Cc1ccc2c(c1)C(=O)[C@]1(O)CCN(c3ccccc3)C1=N2,inactive,1.48 µM (active),,,inactive,,inactive,inactive,,inactive,inactive,,inactive,,10.5 µM (active),4.69 µM (active),,
CN1CC(=O)NC1=NC(=O)Nc1cccc(Cl)c1,2.96 µM (active),,13.2 µM (active),23.5 µM (active),18.7 µM (active),20.9 µM (active),23.5 µM (active),29.6 µM (active),inactive,20.9 µM (active),,14.8 µM (active),inactive,11.8 µM (active),,,18.7 µM (active),
CC(C)CNc1ccnc(NCc2csc(-c3ccccc3)n2)n1,1.87 µM (active),,16.6 µM (active),14.8 µM (active),11.8 µM (active),20.9 µM (active),16.6 µM (active),16.6 µM (active),5.26 µM (active),18.7 µM (active),,,,13.2 µM (active),16.6 µM (active),10.5 µM (active),,
NS(=O)(=O)c1ccc(Nc2nc(OCC3CCCCC3)c3[nH]cnc3n2)cc1,20.9 µM (active),,13.2 µM (active),23.5 µM (active),20.9 µM (active),20.9 µM (active),2.96 µM (active),2.64 µM (active),16.6 µM (active),16.6 µM (active),10.5 µM (active),inactive,,,,11.8 µM (active),,
CC[C@H](C)C(=O)O[C@H]1C[C@H](O)C=C2C=C[C@H](C)[C@H](CC[C@@H](O)C[C@@H](O)CC(=O)O)[C@H]21,inactive,,inactive,inactive,inactive,inactive,inactive,inactive,,inactive,inactive,inactive,inactive,,,inactive,,102
CC(C)N(CCCNC(=O)Nc1ccc(C(C)(C)C)cc1)C[C@H]1O[C@@H](n2cc(Br)c3c(N)ncnc32)[C@H](O)[C@H]1O,inactive,20.9 µM (active),,,23.5 µM (active),20.9 µM (active),20.9 µM (active),23.5 µM (active),,,23.5 µM (active),,23.5 µM (active),18.7 µM (active),,,,
C[C@H]1[C@H](O)O[C@@H]2O[C@@]3(C)CC[C@@H]4[C@H](C)CC[C@@H]1[C@@]24OO3,2.35 µM (active),,1.18 µM (active),5.26 µM (active),11.8 µM (active),,3.72 µM (active),3.72 µM (active),1.48 µM (active),2.35 µM (active),,1.32 µM (active),,1.66 µM (active),13.2 µM (active),,,
CC(C)(C)c1nc(-c2cccc(NS(=O)(=O)c3c(F)cccc3F)c2F)c(-c2ccnc(N)n2)s1,16.6 µM (active),,0.209 µM (active),1.32 µM (active),18.7 µM (active),5.9 µM (active),2.96 µM (active),10.5 µM (active),2.96 µM (active),5.9 µM (active),,,3.32 µM (active),,,inactive,,
CCCCc1ccc(NS(=O)(=O)c2ccc(C)c(C(=O)N3CCN(c4cccc(C)c4C)CC3)c2)cc1,inactive,18.7 µM (active),,,,13.2 µM (active),,,,,26.4 µM (active),20.9 µM (active),,,16.6 µM (active),,20.9 µM (active),
CN[C@H]1[C@@H](O[C@@H]2[C@H](O[C@@H]3[C@@H](O)[C@@H](O)[C@@H](N=C(N)N)[C@@H](O)[C@@H]3N=C(N)N)O[C@H](C)[C@@]2(O)C=O)O[C@@H](CO)[C@@H](O)[C@H]1O,0.0053 µM (active),inactive,,,inactive,inactive,inactive,inactive,,inactive,inactive,inactive,inactive,inactive,,,0.946 µM (active),
